Among the data in PubChem BioAssay (NCI) are growth values, retold here.

Molecules are shown by their SMILES. About 83,000 compounds went through this panel and 20% of them were active in at least one assay; those are over-represented in the sample as a whole.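 Interpretation: 100, growth as untreated; towards 0, rising growth inhibition; 0, no net growth; 0 to -100, cell death. Compounds scoring below 10 were considered active.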 Activity calls are given as the source filed them.

The test system of the assay is SK-OV-3 ovarian. The assay is described as follows: NCI-60 one-dose screen, 48 h (100 = growth as untreated, 0 = no growth, -100 = all killed). Particulars: 10 µM unless noted.
As to `Nc1cc(C(=O)N/N=C\c2ccc(OC(F)F)c(OC3CCCC3)c2)nn1CC(O)c1ccccc1` (stereo unspecified), the growth was 105% (inactive). For the compound `Clc1ccc2[nH]cc(-c3nn4cc(-c5ccncc5)nc4s3)c2c1`, the growth was 15.4% (inactive). The result for `CN1CC[C@@H]2[C@@]3(C)CC[C@H](O)C(C)(C)[C@@H]3CC[C@@]2(C)[C@]2(C)CC[C@@]3(CO)CCC(C)(C)C[C@@H]3C12` (stereo partly specified) reads 108% (inactive); that for `Brc1cc(-c2cc(-c3ccc4c(c3)OCCO4)[nH]n2)cs1`, 62.5% (inactive).

As to `NS(=O)(=O)c1ccc(Nc2nc(Nc3ccccc3)nc(N3N=C(c4ccc(Cl)cc4)CC3c3ccc(Cl)cc3)n2)cc1` (stereo unspecified), the growth is 64.9% (inactive). On to `O=C(N/N=C\c1ccc([N+](=O)[O-])cc1)c1ccc2nc(-c3ccc(Br)cc3)[nH]c2c1`, for which the growth was 45% (inactive). In the case of `O=C(/C=C/c1cccc(C(F)(F)F)c1)Nc1cccc(C(F)(F)F)c1`, the growth is 79.3% (inactive). Under `Brc1cccc(-c2cc(-c3ccc4c(c3)OC=CO4)[nH]n2)c1` stands 67.9% (inactive); under `CCc1cc2c(cc1Cl)nc1c(=O)[nH]c(=O)nc-1n2CCOCC(C)C`, 111% (inactive). Consider `CCCCSC1=C(Cl)CN(c2ccccc2)C1=O`, for which the growth was 105% (inactive). Regarding `Brc1ccc(-c2cc(-c3ccc4c(c3)OC=CO4)n[nH]2)s1`, the growth was 88.1% (inactive). For the compound `O=c1c2cc(-c3ccc(F)cc3F)ccc2n(Nc2ccccc2)c(=O)n1-c1cccc(C(F)(F)F)c1`, the growth was 8.64% (active). The result for `CN1CCN(CCCCCC(=O)Nc2nc(-c3cccc(NS(=O)(=O)c4cccc5c(N(C)C)cccc45)c3)cs2)CC1` reads 105% (inactive); that for `CCCCc1nc2c(N)nc3ccccc3c2n1Cc1cccc(CN)c1`, 91.2% (inactive); that for `CCCCCCCCCCCC(=O)NC(C)(C)C(=O)N1CCCC1C(=O)NC(C)(C)C(=O)NC(C)(C)C(=O)N1CCCC1C(=O)NC(C)(C)C(=O)NC(C)(C)C(=O)N1CCCC1C(=O)NC(C)C(=O)NCCC(=O)NC(C)C(=O)NC(C)(C)C(=O)NC(C)(C)C(=O)NC(C)(C)C(=O)NCCC(=O)NC(C)(C)C(=O)NC(C)(C)C(=O)NC(C)(C)C(=O)NC(C)C(=O)NCCC(=O)O` (stereo unspecified), -96.9% (active). Under `NS(=O)(=O)c1ccc(Nc2nc(N/N=C/c3ccc4c(c3)OCO4)nc(Nc3ccccc3)n2)cc1` stands 65.7% (inactive). `O=[N+]([O-])c1ccc(NC(=S)NNC(=S)Nc2ccc(Br)cc2)cc1`: the growth is 100% (inactive). Regarding `Cc1cc(=O)[nH]c(O)c1C#N`, the growth is 106% (inactive).

Consider `Cc1ccc(OCc2occc2C(=O)N2CCOCC2)cc1`, for which the growth is 109% (inactive). Under `O=C1C(SCc2ccccc2)=C(Cl)CN1c1ccccc1` stands 126% (inactive); under `COc1ccc(C2C(C#N)=C(/N=C/c3ccc(Cl)cc3)Oc3c2sc2c(C)cccc32)cc1` (stereo unspecified), 42.8% (inactive). Under `CN(C)CCNc1ccc2ncc(C#Cc3cncc(C(=O)Nc4ccc(CN5CCN(C)CC5)c(C(F)(F)F)c4)c3)n2n1` stands 45.1% (inactive). For `CN1CCC[C@]2(C)[C@H]3CC[C@@H]4[C@@H]5[C@H]6OC[C@@]5(CCC6(C)C)CC[C@@]4(C)[C@]3(C)CC[C@H]2C1(C)C`, the growth is 118% (inactive).

For `COc1ccccc1/C=C/C(=O)c1nnn(-c2ccc(F)cc2)c1C`, the growth was 95.8% (inactive). Under `CC(C)[C@H]1c2[nH]c3ccccc3c2C[C@H]2C(=O)N(CCCCCCC(=O)NO)CC(=O)N12` stands 95% (inactive). Under `COC(=O)CCCNCCCn1ccc2cc(NCc3cccc(-c4ccccc4)c3C)ccc21` stands 92.8% (inactive); under `C=C(C=O)[C@@H]1CC[C@]2(C(=O)O)CC[C@]3(C)C(CC[C@@H]4[C@@](C)(CCC#N)[C@H](C(=C)C=O)CC[C@]43C)[C@@H]12` (stereo partly specified), 126% (inactive). The result for `CC1(C)CC[C@]23CC[C@]4(C)[C@H](CC[C@@H]5[C@@]6(C)CC[C@H](NCO)C(C)(C)[C@@H]6CC[C@]54C)[C@H]2[C@H]1OC3` reads 105% (inactive); that for `O=C1/C(=C/C=C/c2ccco2)SC(=S)N1Cc1ccccc1`, 103% (inactive).

In the case of `COc1ccc(/C=N/NC(=O)c2c(N)nn(C)c2Nc2ccccc2)cc1Oc1ccccc1`, the growth is 112% (inactive). Under `Cc1[nH]c(C(=O)Nc2ccc(S(=O)(=O)N3CCCCC3)cc2OCCOCCOCCOCCOCCOCCOCCOCCOCCOc2cc(S(=O)(=O)N3CCCCC3)ccc2NC(=O)c2[nH]c(C)c3c2CCCCC3=O)c2c1C(=O)CCCC2` stands -42.5% (active).
